Source: PubChem
MsrA inhibitor – bovine MsrA inhibition | purified bovine MsrA, absorbance read-out | inhibition, % at 15.5 µM | actives 0.75% (n = 360,000); in the data active = inhibition above about 4.5%;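 note: 0% = vehicle wells with enzyme and 100% = reference inhibitor wells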
bovine MsrA act – activates bovine MsrA enzyme. activation, % at 10.6 µM. purified bovine MsrA, absorbance read-out. actives 0.3% (n = 360,000); in the data active = activation above about 7.5%;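 note: 0% = vehicle and 100% = reference activator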
PKA-R2B act – activators of human PKA-R2B complex; PKA-R2B holoenzyme dissociation, Cy5-IP20 fluorescence polarization; R2B truncated from residue 108, S112A mutant; 0% DMSO only, 100% 113 µM cGMP; activation, % at 11.4 µM; AID 504700; P22694+P31323; actives 0.079% (n = 340,000);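 active = activation above a cutoff set at the mean over all compounds plus 3 SD, cut at about 18% in these data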;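 note: higher means more holoenzyme dissociation and a rise in polarization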
Target sequence (P31323 whole entry, looked up, other chains not shown, the tested form may be a part): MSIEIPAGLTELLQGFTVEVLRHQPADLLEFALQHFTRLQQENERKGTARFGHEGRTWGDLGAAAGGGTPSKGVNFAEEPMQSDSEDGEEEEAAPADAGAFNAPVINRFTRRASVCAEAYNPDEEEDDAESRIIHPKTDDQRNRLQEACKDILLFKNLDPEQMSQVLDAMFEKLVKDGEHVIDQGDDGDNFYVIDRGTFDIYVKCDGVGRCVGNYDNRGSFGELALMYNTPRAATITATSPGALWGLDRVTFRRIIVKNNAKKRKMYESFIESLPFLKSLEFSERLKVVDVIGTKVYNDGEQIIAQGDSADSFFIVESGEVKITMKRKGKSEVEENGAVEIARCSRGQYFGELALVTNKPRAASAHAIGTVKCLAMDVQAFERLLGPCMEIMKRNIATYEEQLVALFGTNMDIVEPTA
Mot1-301 SUMO – SUMOylation pathway inhibition by Mot1-301 growth rescue; AID 2716; actives 1% (n = 320,000); growth rescue, % at 18.8 µM; S. cerevisiae Mot1-301 growth rescue, ATP luminescence, 38.5C; percent above DMSO median, 100 means doubled;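 active = every valid replicate shows activation above 250% relative to neutral control wells; inactive = the rest, any valid replicate at or below 250%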;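 note: OY570 slx delta 5 strain wells were the positive control but not used for scaling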
PKA-R1A act – activators of PKA-R1A complex; PKA-R1A dissociation, Cy5-IP20 fluorescence polarization; scaled: DMSO 0%, 113 µM cGMP 100%; actives 0.083% (n = 340,000); activation, % at 11.4 µM;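 active = percent activation above the mean of all tested compounds plus 3 SD, cut at about 19% in these data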;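 note: higher means more PKAc released from R1A so a rise in polarization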
Yeast Mot1 SUMO – inhibits SUMO pathway, affecting Mot1-301 yeast growth; shares compounds with Mot1-301 SUMO; S. cerevisiae Mot1-301 galactose growth, ATP luminescence, 24 h; -100 = growth of slx-deleted rescue strain; growth activity, percent, % at 42 µM; 2,300 tested, under 10 active;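 active = Signal drops as the depositor expects, and the fitted half-maximal dose is no more than ten times the top valid tested dose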;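 note: more negative values mean stronger growth rescue toward the control strain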
Active calls of the source: *; . = no result given; + = active, no number. Sampled rows, rich in hits. Any-hit rate of the full collection: about 2%.

SMILES | MsrA inhibitor | bovine MsrA act | PKA-R2B act | Mot1-301 SUMO | PKA-R1A act | Yeast Mot1 SUMO
CC(C)(C)NC(=O)C1Cc2ccccc2CN1S(=O)(=O)c1ccc(F)cc1 (stereo unspecified) | -1 | 0 | . | 584* | . | 0
C[C@@H]1CN([C@@H](C)CO)C(=O)CCCn2cc(nn2)CO[C@H]1CN(C)C(=O)Nc1ccccc1F | 1 | . | . | . | . | .
O=C(CCSc1ccccc1)NCC1CCCO1 (stereo unspecified) | 2 | -7 | 5 | 5 | -9 | .
O=C(O)COc1ccc(=O)n(-c2ccccc2)n1 | 2 | -3 | -8 | + | -7 | 0
Cc1cc(O)c(/C=N/Nc2ccc(Cl)cc2)c(=O)o1 | 0 | -1 | 5 | 127 | 8 | .
Cc1ccc(CNC(=O)C2CCN(S(=O)(=O)c3cccnc3)CC2)cc1 | -1 | -2 | 6 | 16 | 4 | .
O=C(NCc1cccnc1)Nc1ccccc1 | -1 | -5 | 0 | 564* | 3 | 0
O=C(O)C1CCN(c2ccc(S(=O)(=O)N3CCC(C(=O)O)CC3)cc2[N+](=O)[O-])CC1 | 0 | -1 | 0 | -13 | -13 | .
CC(Oc1ccc([N+](=O)[O-])cc1)C(=O)NCCCN1CCOCC1 (stereo unspecified) | 1 | -9 | 6 | 505* | -20 | 0
CC(=O)c1ccc(N2CCN(S(=O)(=O)c3c(C(=O)N4CCCCC4)c(C)n(C)c3C)CC2)cc1 | 2 | -9 | 1 | 292 | 8 | .
O=C(COC(=O)c1cncc(Br)c1)NCc1ccc(F)cc1 | 0 | -6 | 2 | 7 | -1 | .
CCc1cc2c(=O)c(-c3nc4ccccc4[nH]3)coc2c(CN2CCCCC2)c1O | 1 | 3 | -12 | 477* | -2 | -1
COC(=O)C1=C(C)N(C)C(=NCc2ccccc2C(F)(F)F)NC1c1ccc(Cl)cc1 (stereo unspecified) | 0 | . | . | . | . | .
COC(=O)c1cc2c(c3c4cc(OC)ccc4n(S(=O)(=O)c4ccc(OC)cc4)c13)C(=O)N(Cc1ccc(C(F)(F)F)cc1)C2 | 0 | . | . | . | . | .
COC(=O)Cc1nnn2c1[C@H](C)[C@@H](OC)c1ccccc1-2 | 0 | . | . | . | . | .
CCOC(=O)CSc1nc2ccccc2c(=O)n1CC | 2 | -5 | 1 | -8 | 3 | .
Cc1cccc(C=NNc2cc(C)c3cccc(C)c3n2)n1 | 0 | . | . | . | . | .
CC(=O)c1ccc(N=C2SCCCN2C(=O)C2CCCC2)cc1 | 0 | -4 | 5 | 398* | -10 | 0
Cc1[nH]n(-c2ccc([N+](=O)[O-])cc2)c(=O)c1C=NCCN1CCN(C(=O)c2ccccc2)CC1 | 4.8* | -3 | 9 | -56 | -8 | .
C=CCN1C(=O)c2n[nH]c(COC)c2C1c1cccc(C(F)(F)F)c1 (stereo unspecified) | 0 | . | . | . | . | .
COC(CNC(=O)c1cn(C)c2ccc(S(=O)(=O)N3CCOCC3)cc2c1=O)OC | 3 | -6 | -2 | 606* | 5 | 0
COc1ccc2c(c1)C(CC(C)=O)N(c1ccc(-c3cccs3)cc1)C(c1ccsc1)=C2 (stereo unspecified) | 3 | -4 | . | . | . | .
COc1ccc(-c2csc(Nc3cc(C)ccn3)n2)cc1C | 3 | -2 | -3 | 515* | 2 | 0
NC(=O)C12NC(Cc3ccccc31)c1ccccc12 (stereo unspecified) | 0 | . | . | . | . | .
COc1ccc(C2=NOC(Cn3nc(C(=O)NCc4cccs4)cc3-c3ccccc3)C2)cc1 (stereo unspecified) | 1 | -4 | 3 | 692* | -2 | 0
SMILES | MsrA inhibitor | bovine MsrA act | PKA-R2B act | Mot1-301 SUMO | PKA-R1A act | Yeast Mot1 SUMO
CCOC1=C2[C@@H](CN(S(=O)(=O)c3ccc(C)cc3)[C@H]2c2ccc(CC)cc2)[C@H]2C(=O)N(C)C(=O)[C@H]2C1 | 0 | -3 | . | . | . | .
CC(C)(C)c1ccc(Cn2nnc3c(=O)[nH]c(C4CCCN(C(=O)Cc5cccs5)C4)nc32)cc1 (stereo unspecified) | -1 | -9 | -16 | -3 | -9 | .
O=S(=O)(Nn1c(O)c(C=C2N=c3ccccc3=N2)sc1=S)c1ccccc1 | 2 | -4 | 2 | 908* | -15 | 1
COc1ccccc1CCNC(=O)/C(=C/c1cccnc1)NC(=O)c1ccccc1 | 1 | -11 | -5 | 391* | -7 | 0
CN(c1cccnc1)c1ccc(NC(=O)Cc2c[nH]c3ccccc23)cc1-c1ccc(C(C)(C)C)cc1 | 1 | . | . | . | . | .
COC(=O)c1cc2c(c3c4ccccc4n(S(=O)(=O)c4ccc(OC)cc4)c13)C(=O)N(Cc1ccc(C(F)(F)F)cc1)C2 | 0 | . | . | . | . | .
CCN(CC)CCNC(=O)Cn1nc(-c2ccccc2)c2ccccc2c1=O | 1 | -1 | -4 | 5 | 2 | .
COc1ccc(C=CC(=O)c2c(N)n(C)c(=O)n(C)c2=O)cc1 | 4 | . | . | . | . | .
NNC(=O)c1[nH]c2ccccc2c1-c1ccccc1 | 1 | -1 | -1 | 653* | -18 | -1
Cc1ccc(C2=NN(CC(=O)NCCN(C)C)C(=O)CC2)cc1 | 1 | -4 | 0 | -8 | -8 | .
O=C(COC(=O)c1ccc2c(c1)OCCO2)Nc1cc(Cl)ccc1Cl | 0 | -2 | 2 | 321* | -8 | .
COc1ccc(-c2cc(C(F)(F)F)n3ncc(C(=O)O)c3n2)cc1OC | 3 | -1 | -2 | 367* | 2 | 0
COc1ccc(C2C(C(=O)Nc3cc(OC)c(OC)c(OC)c3)c3ccccc3C(=O)N2C)cc1 (stereo unspecified) | 0 | -2 | 6 | 465* | -7 | 0
S=C(SCc1c(Cl)cccc1Cl)N1CCSCC1 | 0 | . | . | . | . | .
CCOC(=O)Cn1c(=O)n(Cc2ccco2)c(=O)c2ccc(C(=O)NCCc3ccccc3)cc21 | 1 | 0 | -6 | 370* | -14 | 0
Cc1ccccc1NC(=O)c1ccccc1NC(=O)c1ccco1 | -1 | -12 | -8 | 402* | -3 | 1
O=C(Nc1ccc(Cl)cc1)c1cc2nc(-c3ccco3)cc(C(F)(F)F)n2n1 | 0 | -5 | -6 | -14 | -3 | .
Nc1cccc2c1C(=O)N(c1ccccc1)C2=O | -1 | 0 | 0 | 668* | 5 | 0
COc1cccc(/C=N/NC(=O)c2[nH]c(C)c(C(=O)N/N=C/c3cccc(OC)c3)c2C)c1 | 3 | -5 | -10 | 81 | -7 | .
O=C(/C=C/[C@H]1O[C@@H](n2cnc3c(NC(=O)c4ccccc4)ncnc32)[C@H](O)[C@@H]1O)NCc1ccco1 | 0 | -2 | . | . | . | .
O=C1N/C(=N\N=C\c2ccco2)SC1Cc1ccccc1[N+](=O)[O-] (stereo unspecified) | 4.6* | -5 | -1 | 28 | 1 | .
O=C(COC(=O)c1cc(S(=O)(=O)NCc2ccccc2)ccc1O)NCc1ccccc1 | 4 | -4 | 5 | 42 | 2 | .
CC(=O)c1ccc(Oc2cc(C)nc(N3CCOCC3)n2)cc1 | 0 | -3 | -7 | 436* | -8 | 1
